In the library only some 2.1% were active in any assay of this set; here they are far more common.
CCHF vOTU inh – CCHFV vOTU protease inhibition; Pep-AMC fluorescence; inhibition, % at 11.5 µM; 370,000 tested, 0.55% active; in the data active means inhibition above about 30%; further: 0% = vehicle wells with enzyme and 100% = no enzyme wells
PfHsp40 yeast – restores yeast growth despite PfHsp40 toxicity | S. cerevisiae expressing PfHsp40, growth rescue, ATP luminescence | growth rescue, % at 12.5 µM | 340,000 tested, 0.68% active; in the data active means growth rescue above about 28%, passing the limit was not always enough;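 further: yeast W303a lacking pdr1 and pdr3 grown in galactose medium; growth measured after three days at 30 °C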
Sa ugtP lethal – growth inhibition of S. aureus ugtP deletion strain. S. aureus RN4220 ugtP deletion, OD600 growth, 16 h. growth inhibition, % (concentration not given with the values). 330,000 tested, 0.54% active. AID 1259309; in the data active means growth inhibition above about 68%;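 further: plate controls were untreated wells for no effect and antibiotic for full effect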
PrP UTR inh – suppresses PrP 5' UTR mRNA reporter expression. 340,000 tested, 0.35% active. inhibition, % (no concentration beside the values). cell-based PrP 5' UTR mRNA reporter, plate reader; in the data active means inhibition above about 52%; further: 0 = median of the neutral control wells
RN4220 kill – S. aureus RN4220 growth inhibition; 330,000 tested, 0.33% active; OD600, 16 h; inhibition, % (no concentration beside the values); in the data active means inhibition above about 85%;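 further: plate controls were untreated cells for no effect and reference antibiotic for full effect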
PrPC surface inh – inhibitors of human cell surface prion protein PrPC. P04156. TR-FRET read-out. inhibition, % at 13.8 µM. 370,000 tested, 0.43% active; in the data active means inhibition above about 24%; further: 0% = median of the test wells and 100% = reference compound wells
An asterisk follows results filed as active; ? = inconclusive; . = not tested or not shown; ! = not active in a repeat.

SMILES | CCHF vOTU inh | PfHsp40 yeast | Sa ugtP lethal | PrP UTR inh | RN4220 kill | PrPC surface inh
COc1ccc(-c2cc(=O)oc3c(C)c(O)c(CN(C)C)cc23)cc1 | -3.3 | 45.5* | 1.5 | -3.1 | 7.0 | -30.9
COc1ccc(/C=C/c2ccc3cccc(O)c3n2)c(OC)c1OC | 8.9 | 33.3* | -20.9 | -31.2 | 6.9 | -21.3
CCCn1c(=O)c(C(=O)NCc2ccc(OC)c(OC)c2)c(O)c2ccccc21 | 13.1 | 334.5* | 8.6 | -29.8 | 13.6 | -3.4
Cc1cc(Nc2ccc(Cl)cc2)nc(-c2ccccc2O)n1 | -19.5 | 71.5* | 6.3 | -1.1 | -14.3 | -1.5
Cc1ccc(NC(=O)C2CCN(C(=O)c3ccccc3C)CC2)nc1 | -7.7 | ? | 4.7 | -15.4 | 2.6 | 6.2
Cc1oc2c(c1C(=O)c1ccccc1)C(=O)C(=O)c1ccccc1-2 | 23.2 | 97.3* | 93.7* | -60.5 | 99.5* | -4.8
CCOC(=O)c1sc(NC(=O)c2ccc(S(=O)(=O)N3CCCCC3)cc2)nc1-c1ccccc1 | -14.9 | -1.4 | 5.4 | -16.7 | -1.5 | -2.2
CN(C)P1(N(C)C)=Nc2c(c(N)nn2C)C(c2ccccc2)=N1 | -7.9 | 38.6*! | 11.8 | -23.3 | 5.0 | -8.1
CN(CC(=O)Nc1ccc(Cl)c(C(F)(F)F)c1)C(=O)CCN1C(=O)C2CCCCC2C1=O (stereo unspecified) | 11.8 | -1.0 | 93.6* | -54.4 | 67.0 | -8.3
Cc1c(C=NO)c2ccccn2c1C=O | . | . | 5.6 | . | 5.8 | .
O=C1CCCC[C@@H](O)[C@H](O)C[C@H](c2ccccc2)O1 | -10.4 | . | . | . | . | -0.6
COc1cc(C=NNC(=O)CNC(=O)/C=C/c2ccco2)cc(OC)c1OC | . | . | 1.8 | . | 0.3 | .
CN1CCN(CCC(=O)NN=Cc2ccccc2F)CC1 | . | . | -2.4 | . | 1.5 | .
O=C(c1ccccc1)c1coc2ccc(O)c(Cl)c12 | 2.4 | -0.5 | 2.3 | -30.1 | 7.6 | 1.4
Cc1nc(Sc2ccccc2)c(C#N)c(C)c1[N+](=O)[O-] | -4.3 | 26.7* | . | -21.5 | . | 5.1
CSc1ccccc1C(=O)Nc1nc2ccccc2[nH]1 | 3.6 | -0.5 | 1.9 | -90.8 | -2.2 | 11.1
Nc1ccc(CC2=NCCN2)cc1 | 7.8 | 34.5* | 6.1 | -20.3 | 1.8 | 8.5
N=C(N)c1ccc(O)cc1 | 4.9 | -2.3 | -0.5 | -15.1 | 3.2 | 4.3
CCNc1nc(NCC)nc(N(n2cnnc2)S(=O)(=O)c2ccc(C)cc2)n1 | -9.2 | 0.1 | 98.7* | -20.9 | 97.4* | -3.1
Cc1ccc(C(=O)Cc2ccccc2)c(O)c1 | 17.9 | -1.9 | 5.8 | -55.7 | 2.9 | 0.1
O=C(C=Cc1cccs1)N1CCC2(CC1)Oc1ccc(F)cc1C(=O)C21CC(c2ccc(Cl)cc2)=NO1 (stereo unspecified) | . | . | 0.4 | . | 1.2 | .
O=C(O)CN1C(=O)/C(=C\c2cc(Br)ccc2OCc2ccccc2F)SC1=S | 18.3 | 3.7 | 14.7 | -8.5 | 10.6 | -3.9
CCc1ccc(OCC(=O)NNC(=S)NC(=O)C2CC2)c(Br)c1 | -1.9 | 47.7* | 36.9 | -22.5 | 68.7 | -4.4
Cc1cc(C)cc(N=Cc2c(O)c3ccccc3oc2=O)c1 | -17.3 | 1.4 | 4.8 | 11.8 | 12.0 | -2.2
CC1CCC[C@]2(O1)OC(CCO)CC(O)C2O (stereo partly specified) | . | . | 1.9 | . | 11.6 | .
SMILES | CCHF vOTU inh | PfHsp40 yeast | Sa ugtP lethal | PrP UTR inh | RN4220 kill | PrPC surface inh
CCCCC1=CC2=C(c3ccco3)C(=O)C(C)(OC(=O)c3ccc(OC)cc3)C(=O)C2=CN1CCOC (stereo unspecified) | 14.3 | 0.8 | 15.4 | -9.9 | 5.6 | -1.1
O=C(NN=Cc1cccc(O)c1)C(=O)N1CCCCCC1 | . | . | 0.0 | . | 0.2 | .
CC(C(=O)N1CCc2ccccc21)N1CCN(c2cccc(C(F)(F)F)c2)CC1 (stereo unspecified) | -6.0 | -1.8 | 89.6* | -4.4 | -4.1 | -5.7
CC1OC(n2cc(F)c(=O)[nH]c2=O)C(O)C1O (stereo unspecified) | . | . | 97.3* | . | 76.5 | .
Cc1[nH]c2ccc(-c3nnc(SCC(=O)c4ccccc4F)o3)cc2c1C | -0.9 | -1.0 | -22.5 | -6.6 | 17.7 | -0.4
CS(=O)(=O)N(CC(=O)NN=Cc1cc2c(cc1Br)OCO2)c1ccccc1Br | . | . | -1.5 | . | 0.0 | .
O=c1c2cc(Cl)ccc2nc(-c2ccc([N+](=O)[O-])cc2)n1O | 0.8 | 179.5* | -6.2 | -27.2 | 8.1 | -0.4
COc1ccc(C=NN(C)C2=NS(=O)(=O)c3ccccc32)cc1 | . | . | 5.7 | . | 9.3 | .
